# Assay results as given in the supplement of paper PMC4466140.
# Key:
# Assay in all cases: SPOT peptide array binding signal intensity (averaged, normalized) (arbitrary units (background-subtracted, floor 0; scale differs between SH3 domains)); higher = stronger binding of the SH3 domain to the peptide
# [1] = target: AgAbp1
# Protocol: (§1)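 GST-tagged SH3 domains from S. cerevisiae (Sc), A. gossypii (Ag), C. albicans (Ca) and S. pombe (Sp) were incubated at 10 ug/ml overnight at 4 C on cellulose SPOT membranes carrying 292 synthetic 15-mer peptides mined from the S. cerevisiae proteome (cysteines replaced by serines). Binding was detected with anti-GST antibody, HRP secondary and chemiluminescence, quantified with Genespotter, and reported as normalized spot intensities averaged over biological replicates.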
# [2] = target: AgBbc1
# Protocol: as §1
# [3] = target: AgBem1-D1
# Protocol: as §1
# [4] = target: AgBzz1-D1
# Protocol: as §1
# [5] = target: AgBzz1-D2
# Protocol: as §1
# [6] = target: AgCyk3
# Protocol: as §1
# [7] = target: AgFus1
# Protocol: as §1
# [8] = target: AgHof1
# Protocol: as §1
# [9] = target: AgHse1
# Protocol: as §1
# [10] = target: AgLsb1
# Protocol: as §1
# [11] = target: AgLsb4
# Protocol: as §1
# [12] = target: AgMyo5
# Protocol: as §1
# [13] = target: AgNbp2
# Protocol: as §1
# [14] = target: AgRvs167
# Protocol: as §1
# [15] = target: AgSho1
# Protocol: as §1
# [16] = target: AgSla1-D1-D2
# Protocol: as §1
# [17] = target: AgSla1-D3
# Protocol: as §1
# [18] = target: CaAbp1-D1
# Protocol: as §1
# [19] = target: CaAbp1-D2
# Protocol: as §1
# [20] = target: CaBbc1
# Protocol: as §1
# [21] = target: CaBem1-D1
# Protocol: as §1
# [22] = target: CaBzz1-D1
# Protocol: as §1
# [23] = target: CaBzz1-D2
# Protocol: as §1
# [24] = target: CaCyk3
# Protocol: as §1
# [25] = target: CaFus1
# Protocol: as §1
# [26] = target: CaHof1
# Protocol: as §1
# [27] = target: CaHse1
# Protocol: as §1
# [28] = target: CaLsb1
# Protocol: as §1
# [29] = target: CaLsb4
# Protocol: as §1
# [30] = target: CaMyo5
# Protocol: as §1
# [31] = target: CaNbp2
# Protocol: as §1
# [32] = target: CaRvs167
# Protocol: as §1
# [33] = target: CaRvs167-3
# Protocol: as §1
# [34] = target: CaSho1
# Protocol: as §1
# [35] = target: CaSla1-D1-D2
# Protocol: as §1
# [36] = target: CaSla1-D3
# Protocol: as §1
# [37] = target: ScAbp1
# Protocol: as §1
# [38] = target: ScBbc1
# Protocol: as §1
# [39] = target: ScBem1-D1
# Protocol: as §1
# [40] = target: ScBzz1-D1
# Protocol: as §1
# [41] = target: ScBzz1-D2
# Protocol: as §1
# [42] = target: ScCyk3
# Protocol: as §1
# [43] = target: ScFus1
# Protocol: as §1
# [44] = target: ScHof1
# Protocol: as §1
# [45] = target: ScHse1
# Protocol: as §1
# [46] = target: ScLsb1
# Protocol: as §1
# [47] = target: ScLsb2
# Protocol: as §1
# [48] = target: ScLsb3
# Protocol: as §1
# [49] = target: ScLsb4
# Protocol: as §1
# [50] = target: ScMyo3
# Protocol: as §1
# [51] = target: ScMyo5
# Protocol: as §1
# [52] = target: ScNbp2
# Protocol: as §1
# [53] = target: ScPex13
# Protocol: as §1
# [54] = target: ScRvs167
# Protocol: as §1
# [55] = target: ScSho1
# Protocol: as §1
# [56] = target: ScSla1-D1-D2
# Protocol: as §1
# [57] = target: ScSla1-D3
# Protocol: as §1
# [58] = target: SpAbp1-D1
# Protocol: as §1
# [59] = target: SpBbc1
# Protocol: as §1
# [60] = target: SpBzz1-D1
# Protocol: as §1
# [61] = target: SpBzz1-D2
# Protocol: as §1
# [62] = target: SpCyk3
# Protocol: as §1
# [63] = target: SpHof1
# Protocol: as §1
# [64] = target: SpHof1-2
# Protocol: as §1
# [65] = target: SpHof1-3
# Protocol: as §1
# [66] = target: SpHse1
# Protocol: as §1
# [67] = target: SpLsb1
# Protocol: as §1
# [68] = target: SpLsb4
# Protocol: as §1
# [69] = target: SpMyo1
# Protocol: as §1
# [70] = target: SpNbp2
# Protocol: as §1
# [71] = target: SpPex13
# Protocol: as §1
# [72] = target: SpRvs167
# Protocol: as §1
# [73] = target: SpSla1-D1-D2
# Protocol: as §1
# [74] = target: SpSla1-D3
# Protocol: as §1
binder,measurement,setting,value
QQNRPLPQLPNRNNR,SPOT peptide array binding signal intensity,[1],30
same,SPOT peptide array binding signal intensity,[2],585
same,SPOT peptide array binding signal intensity,[3],98.5
same,SPOT peptide array binding signal intensity,[4],73
same,SPOT peptide array binding signal intensity,[5],80
same,SPOT peptide array binding signal intensity,[6],102
same,SPOT peptide array binding signal intensity,[7],17
same,SPOT peptide array binding signal intensity,[8],938
same,SPOT peptide array binding signal intensity,[9],29
same,SPOT peptide array binding signal intensity,[10],148
same,SPOT peptide array binding signal intensity,[11],1970
same,SPOT peptide array binding signal intensity,[12],≤ 0
same,SPOT peptide array binding signal intensity,[13],0.5
same,SPOT peptide array binding signal intensity,[14],797
same,SPOT peptide array binding signal intensity,[15],2750
same,SPOT peptide array binding signal intensity,[16],1
same,SPOT peptide array binding signal intensity,[17],≤ 0
same,SPOT peptide array binding signal intensity,[18],32
same,SPOT peptide array binding signal intensity,[19],6
same,SPOT peptide array binding signal intensity,[20],1000
same,SPOT peptide array binding signal intensity,[21],26.5
same,SPOT peptide array binding signal intensity,[22],132
same,SPOT peptide array binding signal intensity,[23],90.5
same,SPOT peptide array binding signal intensity,[24],35
same,SPOT peptide array binding signal intensity,[25],74
same,SPOT peptide array binding signal intensity,[26],17
same,SPOT peptide array binding signal intensity,[27],49.2
same,SPOT peptide array binding signal intensity,[28],1.5
same,SPOT peptide array binding signal intensity,[29],4700
same,SPOT peptide array binding signal intensity,[30],4
LYKRKPILLPDPKPL,SPOT peptide array binding signal intensity,[1],30.5
same,SPOT peptide array binding signal intensity,[2],≤ 0
same,SPOT peptide array binding signal intensity,[3],≤ 0
same,SPOT peptide array binding signal intensity,[4],44
same,SPOT peptide array binding signal intensity,[5],70
same,SPOT peptide array binding signal intensity,[6],≤ 0
same,SPOT peptide array binding signal intensity,[7],≤ 0
same,SPOT peptide array binding signal intensity,[8],11
same,SPOT peptide array binding signal intensity,[9],93
same,SPOT peptide array binding signal intensity,[10],208
same,SPOT peptide array binding signal intensity,[11],1.5
same,SPOT peptide array binding signal intensity,[12],≤ 0
same,SPOT peptide array binding signal intensity,[13],4.5
same,SPOT peptide array binding signal intensity,[14],≤ 0
same,SPOT peptide array binding signal intensity,[15],≤ 0
same,SPOT peptide array binding signal intensity,[16],29
same,SPOT peptide array binding signal intensity,[17],9
same,SPOT peptide array binding signal intensity,[18],292
same,SPOT peptide array binding signal intensity,[19],140
same,SPOT peptide array binding signal intensity,[20],16.5
same,SPOT peptide array binding signal intensity,[21],≤ 0
same,SPOT peptide array binding signal intensity,[22],150
same,SPOT peptide array binding signal intensity,[23],40.8
same,SPOT peptide array binding signal intensity,[24],4
same,SPOT peptide array binding signal intensity,[25],39
same,SPOT peptide array binding signal intensity,[26],0.75
same,SPOT peptide array binding signal intensity,[27],≤ 0
same,SPOT peptide array binding signal intensity,[28],228
same,SPOT peptide array binding signal intensity,[29],≤ 0
same,SPOT peptide array binding signal intensity,[30],≤ 0
same,SPOT peptide array binding signal intensity,[31],33
same,SPOT peptide array binding signal intensity,[32],7.67
same,SPOT peptide array binding signal intensity,[33],1.75
same,SPOT peptide array binding signal intensity,[34],≤ 0
same,SPOT peptide array binding signal intensity,[35],50
same,SPOT peptide array binding signal intensity,[36],≤ 0
same,SPOT peptide array binding signal intensity,[37],38
same,SPOT peptide array binding signal intensity,[38],2
same,SPOT peptide array binding signal intensity,[39],3
same,SPOT peptide array binding signal intensity,[40],20.5
same,SPOT peptide array binding signal intensity,[41],15.5
same,SPOT peptide array binding signal intensity,[42],≤ 0
same,SPOT peptide array binding signal intensity,[43],≤ 0
same,SPOT peptide array binding signal intensity,[44],≤ 0
same,SPOT peptide array binding signal intensity,[45],267
same,SPOT peptide array binding signal intensity,[46],162
same,SPOT peptide array binding signal intensity,[47],838
same,SPOT peptide array binding signal intensity,[48],7
same,SPOT peptide array binding signal intensity,[49],≤ 0
same,SPOT peptide array binding signal intensity,[50],≤ 0
same,SPOT peptide array binding signal intensity,[51],0.5
same,SPOT peptide array binding signal intensity,[52],14.5
same,SPOT peptide array binding signal intensity,[53],≤ 0
same,SPOT peptide array binding signal intensity,[54],16.7
same,SPOT peptide array binding signal intensity,[55],62.5
same,SPOT peptide array binding signal intensity,[56],135
same,SPOT peptide array binding signal intensity,[57],5
same,SPOT peptide array binding signal intensity,[58],29
same,SPOT peptide array binding signal intensity,[59],≤ 0
same,SPOT peptide array binding signal intensity,[60],188
same,SPOT peptide array binding signal intensity,[61],0.5
same,SPOT peptide array binding signal intensity,[62],≤ 0
same,SPOT peptide array binding signal intensity,[63],6.25
same,SPOT peptide array binding signal intensity,[64],7.5
same,SPOT peptide array binding signal intensity,[65],83
same,SPOT peptide array binding signal intensity,[66],4
same,SPOT peptide array binding signal intensity,[67],19.8
same,SPOT peptide array binding signal intensity,[68],≤ 0
same,SPOT peptide array binding signal intensity,[69],≤ 0
same,SPOT peptide array binding signal intensity,[70],5.5
same,SPOT peptide array binding signal intensity,[71],≤ 0
same,SPOT peptide array binding signal intensity,[72],12.3
same,SPOT peptide array binding signal intensity,[73],≤ 0
same,SPOT peptide array binding signal intensity,[74],≤ 0
